Measured values reported in PubChem BioAssay (NCI).
The panel holds about 83,000 compounds, 20% with a hit somewhere; the sample as a whole holds those more often.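 Each cell line was grown in a 96-well plate and treated with one concentration of compound for 48 hours. Values below 10 were considered active.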 Values without a mark were called inactive. The source made the active and inactive calls.

Experiments:
Assay in all cases: NCI-60 one-dose screen, 48 h (100 = growth as untreated, 0 = no growth, -100 = all killed)
Conditions in all cases: 10 µM
SR leukemia = test system: SR leukemia
RPMI-8226 leukemia = test system: RPMI-8226 leukemia
OVCAR-8 ovarian = test system: OVCAR-8 ovarian
OVCAR-5 ovarian = test system: OVCAR-5 ovarian
OVCAR-4 ovarian = test system: OVCAR-4 ovarian
SK-OV-3 ovarian = test system: SK-OV-3 ovarian
IGROV1 ovarian = test system: IGROV1 ovarian
OVCAR-3 ovarian = test system: OVCAR-3 ovarian
HS 578T breast = test system: HS 578T breast
NCI/ADR-RES ovarian = test system: NCI/ADR-RES ovarian

Compound | growth (SR leukemia) | growth (RPMI-8226 leukemia) | growth (OVCAR-8 ovarian) | growth (OVCAR-5 ovarian) | growth (OVCAR-4 ovarian) | growth (SK-OV-3 ovarian) | growth (IGROV1 ovarian) | growth (OVCAR-3 ovarian) | growth (HS 578T breast) | growth (NCI/ADR-RES ovarian)
C/C(=N\NC(=S)N1CCCC1)c1ccccn1 | 6.59% (active) | 12.9% | 11.1% | 40.3% | 3.92% (active) | 26.5% | -3.85% (active) | 23.8% | 31.8% | -5.31% (active)
NC(=O)C12C(=O)NC(=O)C1(C(=O)O)C21CCCC1 (configuration not stated) | 106% | 94.6% | 104% | 110% | 104% | 116% | 106% | 116% | 107% | 114%
COc1cc(-c2nc(-c3nnc(-c4cccnc4)o3)c3ccccn23)cc(OC)c1OC | 104% | 60.9% | 73.8% | 110% | 123% | 108% | 103% | 129% | 103% | 82.2%
COc1cc(Cn2c(-c3ccccc3)c(Cl)c3c2-c2oncc2CC3)cc(OC)c1 | 0.637% (active) | 58.9% | 92.8% | 96.7% | 76.8% | 97.2% | 16.2% | 45.9% | 52.8% | 47.6%
N#CN1CC[C@H](C(=O)Nc2ncc(-c3ccncc3)s2)C1 | 1.53% (active) | 7.02% (active) | 2.72% (active) | 5.32% (active) | 3.57% (active) | 2.96% (active) | 12.5% | -22.1% (active) | 2.54% (active) | 5.43% (active)
Cc1nnc2c3nnc(-c4ccc(Cl)cc4)n3c3ccccc3n12 | 77% | 95% | 98.1% | 100% | 115% | 92.5% | 91.8% | 104% | 97.9% | 107%
Nc1ccc2c(c1)Cc1cc(N)c(Cl)cc1-2 | 88.8% | 96.8% | 97.9% | 112% | 84% | 113% | 98.2% | 124% | 89.8% | 107%
O=C(O)CCCN1C(=O)NC2(C1=O)c1ccccc1-c1ccccc12 | 100% | 99.9% | 97.3% | 101% | 106% | 103% | 101% | 109% | 93.9% | 96.8%
CCCn1c(=O)c2c(nc(-c3cccc(OCCCCl)c3)n2C)n(CCC)c1=O | 59.6% | 83.9% | 33.9% | 73.1% | 0.205% (active) | 7.41% (active) | 30.2% | 21.7% | 31.4% | 35.9%
NC(N)=NS(=O)(=O)c1ccc(Nc2ccc3nnc(-c4ccncc4)n3n2)cc1 | 96.9% | 104% | 96.7% | 100% | 103% | 104% | 113% | 110% | 99.6% | 105%
CC(C)/C(=N/O)c1ccccc1 | 107% | 111% | 110% | 103% | 111% | 122% | 118% | 130% | 118% | 107%
CCOCC[P+](c1ccccc1)(c1ccccc1)c1ccccc1 | 21.4% | 1.2% (active) | 46.5% | 76.2% | 36.4% | 60.3% | 46.9% | 33.8% | 79.1% | 100%
CCCCc1ccc(NC(=O)N(CCCl)N=O)cc1 | 30.9% | 98.6% | 96.7% | 104% | 108% | 95.3% | 97.2% | 105% | 111% | 115%
FC(F)(F)c1ccc(-c2nc(-c3nc4cc(Cl)c(Cl)cc4[nH]3)c3ccccn23)cc1 | 84.2% | 71.5% | 63.3% | 88.6% | 4.24% (active) | 38% | 66.3% | 52.7% | 3.78% (active) | 63.5%
COc1ccc(Cn2cc3c(c2-c2cc(OC)c(OC)c(OC)c2)CCc2cnoc2-3)cc1N | 14.8% | 25.7% | 28% | 52.4% | 37.6% | 2.09% (active) | 7.25% (active) | 1.74% (active) | 10.4% | 6.71% (active)
Cc1ccc([P+](Cc2ccc([N+](=O)[O-])cc2)(c2ccc(C)cc2)c2ccc(C)cc2)cc1 | 3.65% (active) | -25.3% (active) | 40.3% | 72.9% | 31.1% | 74.7% | 11.9% | 25.7% | 86.9% | 100%
COc1ccc(-c2nc(SCC(=O)c3ccc(Br)cc3)[nH]c(=O)c2C#N)cc1 | 94.5% | 104% | 106% | 102% | 120% | 113% | 112% | 99.3% | 96.4% | 110%
Cc1[nH]nc2c(=S)[nH]c(=O)[nH]c12 | 113% | 101% | 99.1% | 99.4% | 99.6% | 109% | 111% | 110% | 105% | 100%
N#CCC1CCCC1 | 81.6% | 97.2% | 98.9% | 105% | 95.7% | 104% | 118% | 121% | 106% | 101%
COC(=O)[C@]12CC[C@@H](C)[C@H](C)[C@@H]1C1=CC[C@@H]3[C@@]4(C)CC(=O)[C@H](O)[C@@](C)(CO)[C@@H]4C(=O)C[C@@]3(C)[C@]1(C)CC2 | -51.3% (active) | -32.2% (active) | -8.97% (active) | 50.7% | 13.8% | 3.85% (active) | -27.7% (active) | -27.3% (active) | -1.78% (active) | -24.3% (active)

Compound | growth (SR leukemia) | growth (RPMI-8226 leukemia) | growth (OVCAR-8 ovarian) | growth (OVCAR-5 ovarian) | growth (OVCAR-4 ovarian) | growth (SK-OV-3 ovarian) | growth (IGROV1 ovarian) | growth (OVCAR-3 ovarian) | growth (HS 578T breast) | growth (NCI/ADR-RES ovarian)
CCc1ccc(-c2nnc(COc3ccc(-c4nc5ccccc5[nH]4)cc3OC)o2)cc1 | -8.81% (active) | 52.1% | 40.9% | 96.6% | -36.2% (active) | 100% | 53.6% | 4.63% (active) | 14.4% | 69.2%
CC(C)C[C@H](NC(=O)CCn1ccc2ccccc2c1=O)B(O)O | 8.08% (active) | 10.4% | 72.4% | 65.6% | 85.9% | 77.8% | 93.6% | 28.8% | 63.3% | 87.9%
O=C(C=P(c1ccccc1)(c1ccccc1)c1ccccc1)c1ccc(Br)cc1 | 56.6% | 47.4% | 89.1% | 104% | 95.5% | 108% | 91.4% | 64.5% | 107% | 79.9%
COc1ccc2nc(C)cc(Nc3ccc(Cl)cc3)c2c1 | 113% | 102% | 101% | 101% | 90.5% | 105% | 98.2% | 105% | 112% | 102%
COc1cc(OC)cc(-c2ccc(-c3ccc(C(=N)N)cn3)o2)c1 | 0.771% (active) | -50% (active) | 9.75% (active) | -0.187% (active) | 23.1% | 31.2% | 27% |  | -11.6% (active) | 74.5%
FC(F)(F)c1ccc(-c2ncc(-c3ccc(C(F)(F)F)cc3)c(NCc3cc(C(F)(F)F)cc(C(F)(F)F)c3)n2)cc1 | 83.7% | 53% | 44.5% | 79.4% | 81.3% | 82.4% | 65.6% |  | 71.9% | 68.5%
COc1cc(/C=C/C(=O)c2cc(-c3ccccc3)ccc2O)cc(OC)c1OC | 43.4% | 12.3% | 60.8% | 93.1% | 68% | 71.3% | 83% | 77.2% | 82.3% | 69.4%
Cc1cc(O)c(C2=NN(c3ccc(S(N)(=O)=O)cc3)C(c3ccc(N(C)C)cc3)C2)c(C)c1Cl (configuration not stated) | 25.5% | -22.2% (active) | 75.2% | 96.8% | 58.8% | 106% | 34.1% |  | 82.5% | 85.6%
COc1ccc(-c2nc(NC(=O)CS(=O)(=O)c3ccc(F)cc3)sc2C)cc1 | 32.5% | -0.965% (active) | 74% | 95.4% | 69.8% | 73.6% | 54.5% |  | 79.5% | 50.6%
O=S(=O)(NCl)c1ccccc1 | 86% | 105% | 103% | 110% | 95.9% | 105% | 107% |  | 102% | 103%
Nc1cc(O)cc(O)c1 | 91.7% | 109% | 104% | 89.6% | 94.1% | 99.3% | 100% | 108% |  | 99.7%
COc1cc(Cl)cc(-c2nn(-c3cccc(NC(=O)Nc4cccc(C(F)(F)F)c4)c3)cc2-c2ccncc2)c1 | -13.5% (active) | -14.2% (active) | -12.3% (active) | 34.1% | 3.28% (active) | 14.2% | 28.8% | -0.412% (active) | 23.1% | 3.58% (active)
Cc1ccc2oc(=O)cc(/C(=C3/C=CC=N3)c3ccc[nH]3)c2c1 | -9.31% (active) | -16.9% (active) | -20.2% (active) | 21.1% | 28% | -16% (active) | 16.6% | -23.3% (active) | 12.9% | 0.0095% (active)
Nc1ccccc1NC(=O)CCCCCCC(=O)Nc1ccc2c(c1)/C(=C/c1ccc[nH]1)C(=O)N2 | 26.8% | -17.6% (active) | 26.2% | 67% | 35.1% | 38.4% | 49.7% |  | 27.5% | 93.1%
O=S(=O)(NCCO)c1ccc(OCCOc2ccc(S(=O)(=O)NCCO)cc2)cc1 | 104% | 98% | 98.7% | 99.2% | 107% | 96.1% | 99.9% |  | 104% | 97.8%
COc1ccc(C2C=C(c3ccc(Cl)c(Cl)c3)N=C3SC(C)=CN32)cc1 (configuration not stated) | 9.84% (active) | 18% | 94% | 102% | 91.3% | 109% | 86.8% |  | 105% | 107%
COc1ccc(OC)c([N+](=O)[O-])c1C=O | 37.2% | 75.1% | 97.8% | 107% | 105% | 101% | 101% |  | 89.6% | 113%
COc1cc(-c2n/c(=C\c3c(O)[nH]c4ccccc34)cc3c2=Nc2ccccc2-3)cc(OC)c1OC | 8.26% (active) | 25.5% | 11.3% | 46.4% | 26.8% | -9.66% (active) | 44.3% |  | 3.83% (active) | 4.78% (active)
O=C(/C=C/c1ccc(Cl)cc1)c1ccc(Br)cc1 | 71.4% | 28.1% | 103% | 91.8% | 92.5% | 100% | 88.2% |  | 124% | 101%
O/N=C1\CCC2CCCCC2C1 (configuration not stated) | 87.1% | 104% | 112% | 104% | 97.8% | 105% | 105% |  | 108% | 109%
